Where a name gives a salt, the structure may show the parent alone. ± gives the standard deviation of the averaged measurements. The full ranking holds about 1,100 compounds; the median of “day of extracellular matrix detachment from plate” is about 16, and the lowest 2% start at about 10. This excerpt belongs to a sample that is enriched for the lowest values.
What follows are compounds tested on RDEB dermal fibroblasts EB71 (assay: day of extracellular matrix detachment from plate (days); higher = delayed detachment (less fibrotic matrix)). Details: compound concentration: 10 uM.

| SMILES | day of extracellular matrix detachment from plate |
| --- | --- |
| CC(C)[C@H]1C(=O)N[C@@H](CCCNC(=N)N)C(=O)NCC(=O)N[C@@H](CC(=O)O)C(=O)N[C@H](Cc2ccccc2)C(=O)N1C [Cilengitide] | 6 |
| CCCCCCCCCC(=O)N[C@@H](Cc1c[nH]c2ccccc12)C(=O)N[C@H](CC(N)=O)C(=O)N[C@@H](CC(=O)O)C(=O)N[C@@H]1C(=O)NCC(=O)N[C@@H](CCCN)C(=O)N[C@@H](CC(=O)O)C(=O)N[C@H](C)C(=O)N[C@@H](CC(=O)O)C(=O)NCC(=O)N[C@H](CO)C(=O)N[C@@H]([C@H](C)CC(=O)O)C(=O)N[C@@H](CC(=O)c2ccccc2N)C(=O)O[C@@H]1C [Daptomycin] | 22 |
| NC(=O)[C@@H]1CSSCCC(=O)N[C@@H](CCCCN=C(N)N)C(=O)NCC(=O)N[C@@H](CC(=O)O)C(=O)N[C@@H](Cc2c[nH]c3ccccc23)C(=O)N2CCC[C@H]2C(=O)N1 [Eptifibatide Acetate] | 22 |
| CN1CCC(=C2c3ccccc3CCn3c(C=O)cnc32)CC1 [Alcaftadine] | 19.3 ± 2.5 |
| O=C([O-])c1ccccc1O.[Na+] [Sodium salicylate] | 14 |
| O=C(O[C@H]1CN2CCC1CC2)N1CCc2ccccc2[C@@H]1c1ccccc1 [Solifenacin succinate] | 27.3 ± 2.9 |
| CN(C)[C@@H]1C(O)=C(C(N)=O)C(=O)[C@@]2(O)C(O)=C3C(=O)c4c(O)ccc(Cl)c4[C@@](C)(O)[C@H]3C[C@@H]12 [Chlortetracycline HCl] | 23 ± 6.9 |
| COc1ccc(CNc2nc(N3CCC[C@H]3CO)ncc2C(=O)NCc2ncccn2)cc1Cl [Avanafil] | 18 |
| CC[C@@H]1/C=C(\C)C[C@H](C)C[C@H](OC)[C@H]2O[C@@](O)(C(=O)C(=O)N3CCCC[C@H]3C(=O)O[C@H](/C(C)=C/[C@@H]3CC[C@H](Cl)[C@H](OC)C3)[C@H](C)[C@@H](O)CC1=O)[C@H](C)C[C@@H]2OC [Pimecrolimus] | 17.7 ± 4 |
| CN1CCOC(c2ccccc2)c2ccccc2C1 (stereo not drawn) [Nefopam HCl] | 20 |
| CO[C@H]1/C=C/O[C@@]2(C)Oc3c(C)c(O)c4c(O)c(c(/C=N/N5CCN(C)CC5)c(O)c4c3C2=O)NC(=O)/C(C)=C\C=C\[C@H](C)[C@H](O)[C@@H](C)[C@@H](O)[C@@H](C)[C@H](OC(C)=O)[C@@H]1C [Rifampin] | 12 |
| CCCS(=O)(=O)Nc1ccc(F)c(C(=O)c2c[nH]c3ncc(-c4ccc(Cl)cc4)cc23)c1F [Vemurafenib (PLX4032, RG7204)] | 14 ± 1.7 |
| Clc1ccc(CCC(Cn2ccnc2)Sc2c(Cl)cccc2Cl)cc1 (stereo not drawn) [Butoconazole nitrate] | 16 |
